Data on ten compounds can be found in PubChem BioAssay (Tox21).

The target in experiment [1] is Retinoic acid receptor RXR-alpha (Homo sapiens) (UniProt P19793). Put plainly: qHTS assay to identify small molecule agonists of the RXR signaling pathway (AID 1159527; calls by dose curve; also: nearly all actives have a fitted effect of over 35% in size). Summed up:
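Cells plated at 2,000/well, rested 5 hr at 37 C, pin-dosed with DMSO compound solutions, incubated 16 hr, then loaded with B/G FRET substrate for 2 hr at RT before dual-emission fluorescence reading.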

Experiment [2] can be described thus: qHTS assay to identify small molecule agonists of the RXR signaling pathway - cell viability counter screen (AID 1159529).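 Also: HEK 293T cells carrying an RXR-alpha UAS beta-lactamase reporter; nearly all actives have a fitted effect of over 50% in size.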 Summed up:
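Steps: seed RXR-alpha-UAS-bla HEK 293T cells in assay medium containing 2% charcoal-stripped FBS; incubate 5 hr; add compounds in DMSO; incubate 16 hr at 37 C; after the bla read, add CellTiter-Glo and read luminescence at 30 min.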

Experiment [3] is described as follows: qHTS assay to identify small molecule agonists of the retinoic acid receptor (RAR) signaling pathway (AID 1159553). Also: potency is read from the fitted curve at half-maximal effect. Conditions: C3RL4 RARE luciferase reporter, agonist, 6 h; activation: at 73.3 µM (top of the series). Summed up:
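C3RL4 RARE-luciferase cells were seeded at 1,000/well and grown overnight at 37 C, then exposed to compounds for 6 hr at 37 C, 5% CO2. Luciferase reagent was added and luminescence was read after 30 min at room temperature.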

Experiment [4] can be described thus: qHTS assay to identify small molecule antagonists of the estrogen related receptor (ERR) signaling pathway from Tox21 library - cell viability counter screen (AID 1224834). Also: nearly all actives have a fitted effect of over 30% in size. Also: potency is read from the fitted curve at half-maximal effect. Summed up: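 ERR reporter cells, 2,000 per well, rested 6 h, then exposed to compound in DMSO for 17.5 hours at 37 C. Viability read as fluorescence after 30 min with CellTiter-Fluor.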
Experiment [5] can be described thus: qHTS assay to identify small molecule agonists of the constitutive androstane receptor (CAR) signaling pathway - cell viability counter screen (AID 1224836). Also: nearly all actives have a fitted effect of over 45% in size. Summed up:
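Cells were seeded and incubated 4 hrs. Compounds were added across 15 concentrations together with PK11195 at 0.75 uM final. Plates were incubated 23 hrs at 37 C. CellTiter-Fluor was added and fluorescence measured.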

The nature of experiment [6]: qHTS assay to identify small molecule antagonists of the constitutive androstane receptor (CAR) signaling pathway - cell viability counter screen (AID 1224837). Also: nearly all actives have a fitted effect of over 45% in size. Summed up: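 HepG2 cells stably carrying hCAR and CYP2B6-2.2kb reporter, stimulated with 50 nM CITCO and compounds at 15 concentrations for 23 h at 37 C. Viability measured by CellTiter-Fluor fluorescence.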

Experiment [7] concerns the target Nuclear receptor subfamily 1 group I member 3 (Homo sapiens) (UniProt Q14994). Put plainly: qHTS assay to identify small molecule antagonists of the constitutive androstane receptor (CAR) signaling pathway (AID 1224838). Also: nearly all actives have a fitted effect of over 40% in size. Summed up:
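HepG2 cells stably carrying hCAR and a CYP2B6-2.2kb luciferase reporter, seeded 4 hrs before compound (15 concentrations). Stimulated with 50 nM CITCO for 24 hr at 37 C. ONE-Glo luminescence read after 30 min at room temperature.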

Experiment [8] shares this target. Put plainly: qHTS assay to identify small molecule agonists of the constitutive androstane receptor (CAR) signaling pathway (AID 1224839). Also: nearly all actives have a fitted effect of over 15% in size. Also: potency is read from the fitted curve at half-maximal effect. Summed up:
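Cells were plated and incubated 4 hrs, then dosed with compounds at 15 concentrations. PK11195 was added to 0.75 uM final. After 24 hrs at 37 C, luciferase luminescence was measured.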

Experiment [9] can be described thus: qHTS assay to identify small molecule agonists of the hypoxia (HIF-1) signaling pathway - cell viability counter screen (AID 1224844; calls by dose curve; also: nearly all actives have a fitted effect of over 50% in size). Summed up: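 HRE-bla ME-180 cells, 2,000/well in 0.5% dialyzed FBS medium, treated 17 h at 37C with compounds. Viability read in the same wells as the bla reporter, by CellTiter-Glo luminescence after 30 min at room temperature.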

The nature of experiment [10]: qHTS assay to identify small molecule agonists of the hypoxia (HIF-1) signaling pathway (AID 1224846; active = well fitted activation curve with a large enough effect in the signal ratio in the repeat runs, not every such curve was filed as active; the % refers to the signal ratio). Summed up: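 HRE-bla ME-180 beta-lactamase reporter cells in medium with 0.5% dialyzed FBS, pre-incubated 5 h then exposed to compounds 17 h at 37C, 5% CO2; reporter induction read with CCF4-AM FRET substrate.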
Experiment [11] can be described thus: qHTS assay to identify small molecule agonists of H2AX - cell viability counter screen (AID 1224847; calls by dose curve; also: top concentration of the series differs between compounds; nearly all actives have a fitted effect of over 30% in size). Summed up:
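Cytotoxicity counter screen in wild-type CHO-K1 cells: a 3 hr compound treatment at 37C across 15 concentrations, followed by CellTiter-Glo luminescence to gauge viable cells.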

Experiment [12] can be described thus: qHTS assay to identify small molecule antagonists of the retinoid acid receptor (RAR) signaling pathway - cell viability counter screen (AID 1159551). Also: nearly all actives have a fitted effect of over 35% in size. Summed up:
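C3RL4 RARE-luciferase cells, 1,000/well, incubated overnight, then dosed with compound plus 1 uM retinol (final). After 6 hr at 37 C, viability read by CellTiter-Glo ATP luminescence following 30 min at room temperature.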

Experiment [13] is described as follows: qHTS assay to identify small molecule antagonists of the retinoic acid receptor (RAR) signaling pathway (AID 1159552; also: nearly all actives have a fitted effect of over 50% in size). Summed up:
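Retinol at 1 uM final stimulated RARE-luciferase expression in C3RL4 cells exposed to test compounds for 6 hr at 37 C. Reduced luminescence, read 30 min after detection reagent, indicated pathway antagonism.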

The nature of experiment [14]: qHTS assay to identify small molecule antagonists of the estrogen related receptor signaling pathway with the pleiotropic PPARgamma coactivator (PGC) from Tox21 10K library - cell viability counter screen (AID 1224840; active = well fitted cell-killing curve with a large enough effect in the repeat runs, not every such curve was filed as active; also: nearly all actives have a fitted effect of over 40% in size). Summed up:
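PGC/ERR cells (2,000/well) plated 6 h, then compound-treated for 17.5 h at 37 C. Viability measured by CellTiter-Fluor fluorescence after 30 min at 37 C, multiplexed with the pathway assay.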

For experiment [15], the target named is Thyrotropin receptor (Homo sapiens) (UniProt P16473). As to the kind of experiment: qHTS assay to identify small molecule agonists of the thyroid stimulating hormone receptor (TSHR) signaling pathway (AID 1224843; calls by dose curve; also: nearly all actives have a fitted effect of over 45% in size). Summed up:
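Cell line HEK293 with TSHR; density 800/well. Exposure 30 min RT. Readout HTRF cAMP (cAMP-d2/anti-cAMP-cryptate), 1 h RT before reading.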

Experiment [16] in a line: qHTS assay to identify small molecule agonists of H2AX (AID 1224845; active = well fitted activation curve with a large enough effect in the signal ratio in the repeat runs, not every such curve was filed as active; the % refers to the signal ratio). Summed up: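 Wild-type CHO-K1 cells plated overnight, then exposed 3 hr at 37C to compounds at 15 concentrations (0.76% DMSO). Lysed, then HTRF anti-pH2AX(S139)-cryptate/anti-H2AX-d2 detection after 24 hr at room temperature; emissions 665 and 620 nm.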
Experiment [17] addresses Luciferin 4-monooxygenase (Photinus pyralis) (UniProt P08659). As to the kind of experiment: qHTS assay to identify small molecule inhibitors of firefly luciferase (AID 1224835). Also: nearly all actives have a fitted effect of over 25% in size. Also: potency is read from the fitted curve at half-maximal effect. Summed up:
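Quantitative HTS format; KM concentrations of both substrates. Purified P. pyralis FLuc activity quantified from luminescence images.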

Experiment [18] is described as follows: qHTS assay to identify small molecule antagonists of the estrogen related receptor signaling pathway with the pleiotropic PPARgamma coactivator (PGC) from Tox21 10K library (AID 1224841; call rule not given here; also: actives are mostly falling curves and most rising ones were filed inactive; nearly all actives have a fitted effect of over 50% in size). Summed up:
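PGC/ERR cell line, 2,000 cells/well, pre-incubated 6 hours at 37 C, then exposed to compounds for 18 hours at 37 C; luciferase read with One-Glo luminescence after 30 min at room temperature.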

Experiment [19] in a line: qHTS assay to identify small molecule agonists of the estrogen related receptor signaling pathway with the pleiotropic PPARgamma coactivator (PGC) from Tox21 10K library (AID 1224842). Also: nearly all actives have a fitted effect of over 15% in size. Summed up: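 PGC/ERR reporter cells (NTP line) were seeded 2,000 per well, rested 6 h at 37 C/5% CO2, then pin-dosed with compounds in DMSO for 18 h at 37 C; luciferase read by One-Glo luminescence after 30 min at room temperature.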

A short description of experiment [20]: qHTS assay to identify small molecule antagonists of the estrogen related receptor (ERR) signaling pathway from Tox21 library (AID 1224848). Also: nearly all actives have a fitted effect of over 50% in size. Summed up:
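Screening used an ERR reporter line supplied by NTP, exposed for 18 h at 37 C to library compounds delivered in DMSO. Signal was luciferase luminescence developed with ONE-Glo at room temperature for 30 min.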

Records with an inconclusive call do not appear. A number with no mark means an inactive call. Active and inactive are the calls of the source. Unless noted, calls follow the shape of the dose curve; as a rule, active = well fitted curve in the direction sought with a large enough effect in the repeat runs; inconclusive = weak or mixed curves; inactive = no such curve, though single readings can be large; an effect the other way counts as inactive or inconclusive.
% is scaled to controls: 0 for no effect and ±100 for the full control effect.

Sequence of Thyrotropin receptor (Homo sapiens) (P16473 whole entry, looked up): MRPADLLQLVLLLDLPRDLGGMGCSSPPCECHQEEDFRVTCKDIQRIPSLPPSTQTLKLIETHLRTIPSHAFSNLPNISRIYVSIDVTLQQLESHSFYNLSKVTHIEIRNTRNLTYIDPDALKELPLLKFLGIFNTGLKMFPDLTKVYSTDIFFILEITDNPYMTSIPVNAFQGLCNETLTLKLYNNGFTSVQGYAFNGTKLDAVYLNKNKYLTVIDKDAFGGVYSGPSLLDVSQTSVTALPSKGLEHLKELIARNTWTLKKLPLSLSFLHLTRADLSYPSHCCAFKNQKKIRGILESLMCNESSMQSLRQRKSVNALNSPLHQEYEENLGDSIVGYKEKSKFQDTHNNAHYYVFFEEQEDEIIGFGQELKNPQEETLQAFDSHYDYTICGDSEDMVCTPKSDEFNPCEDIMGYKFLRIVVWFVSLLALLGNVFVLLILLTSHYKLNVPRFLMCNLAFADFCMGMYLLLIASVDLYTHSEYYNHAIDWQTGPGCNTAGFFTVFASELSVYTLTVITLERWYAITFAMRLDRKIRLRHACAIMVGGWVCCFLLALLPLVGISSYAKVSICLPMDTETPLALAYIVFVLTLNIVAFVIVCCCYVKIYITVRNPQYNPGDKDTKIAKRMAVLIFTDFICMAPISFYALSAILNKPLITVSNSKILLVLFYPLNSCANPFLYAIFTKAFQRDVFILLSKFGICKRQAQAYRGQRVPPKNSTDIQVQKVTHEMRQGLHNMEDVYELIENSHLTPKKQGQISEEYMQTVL
Sequence of Nuclear receptor subfamily 1 group I member 3 (Homo sapiens) (Q14994 whole entry, looked up): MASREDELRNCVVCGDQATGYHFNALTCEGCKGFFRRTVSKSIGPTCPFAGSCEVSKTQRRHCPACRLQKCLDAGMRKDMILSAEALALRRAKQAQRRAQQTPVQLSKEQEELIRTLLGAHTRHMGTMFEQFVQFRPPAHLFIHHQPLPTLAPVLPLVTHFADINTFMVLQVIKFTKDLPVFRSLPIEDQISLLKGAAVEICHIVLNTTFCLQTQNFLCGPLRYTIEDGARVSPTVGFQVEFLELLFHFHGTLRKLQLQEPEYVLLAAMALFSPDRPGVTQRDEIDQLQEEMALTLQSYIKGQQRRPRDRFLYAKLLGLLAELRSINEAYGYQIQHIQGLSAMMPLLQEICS
Sequence of Retinoic acid receptor RXR-alpha (Homo sapiens) (P19793 whole entry, looked up): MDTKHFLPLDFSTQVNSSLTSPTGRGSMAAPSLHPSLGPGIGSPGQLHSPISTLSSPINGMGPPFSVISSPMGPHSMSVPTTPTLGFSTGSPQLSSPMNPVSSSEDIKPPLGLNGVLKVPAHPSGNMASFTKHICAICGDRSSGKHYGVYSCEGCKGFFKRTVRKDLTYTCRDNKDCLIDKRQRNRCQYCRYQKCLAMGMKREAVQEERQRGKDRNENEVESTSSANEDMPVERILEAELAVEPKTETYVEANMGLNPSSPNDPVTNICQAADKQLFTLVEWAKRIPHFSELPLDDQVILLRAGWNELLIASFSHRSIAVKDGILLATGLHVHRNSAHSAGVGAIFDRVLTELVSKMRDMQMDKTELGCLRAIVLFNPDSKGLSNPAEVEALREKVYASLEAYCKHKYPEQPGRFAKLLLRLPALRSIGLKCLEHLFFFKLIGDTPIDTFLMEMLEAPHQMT
Sequence of Luciferin 4-monooxygenase (Photinus pyralis) (P08659 whole entry, looked up): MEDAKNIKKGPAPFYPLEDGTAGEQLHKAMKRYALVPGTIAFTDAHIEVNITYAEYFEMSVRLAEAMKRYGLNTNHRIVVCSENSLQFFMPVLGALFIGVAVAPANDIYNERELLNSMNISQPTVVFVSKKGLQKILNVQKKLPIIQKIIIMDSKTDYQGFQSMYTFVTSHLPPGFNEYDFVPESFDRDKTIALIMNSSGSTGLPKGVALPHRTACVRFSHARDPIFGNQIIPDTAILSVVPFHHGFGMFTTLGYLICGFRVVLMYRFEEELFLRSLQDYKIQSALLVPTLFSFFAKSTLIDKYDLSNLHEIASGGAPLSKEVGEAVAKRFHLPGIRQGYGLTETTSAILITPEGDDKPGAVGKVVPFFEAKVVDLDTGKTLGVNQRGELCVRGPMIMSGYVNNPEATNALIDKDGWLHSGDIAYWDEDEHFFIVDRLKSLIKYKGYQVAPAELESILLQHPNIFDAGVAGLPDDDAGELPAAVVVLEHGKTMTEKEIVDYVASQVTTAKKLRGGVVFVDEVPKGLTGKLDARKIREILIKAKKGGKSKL

On to `Nc1cc(Cl)cc(S(=O)(=O)O)c1O`, for which the Potency result in [1], in [3], in experiment [4], in experiment [6], in [7] and in experiment [8] was “inactive” in each case. For the same compound, the Potency entry in experiment [11] was “inactive”. For the same compound, the compound was called inactive in experiment [2], in experiment [5], in experiment [9] and in experiment [10].
Take `CCCCC(=O)N(C)C`: the Potency entry in experiment [1], in experiment [13], in [3], in [4], in experiment [6] and in experiment [11] was “inactive” throughout. The outcome in experiment [12], in [5], in [14], in experiment [15], in experiment [9] and in experiment [16] was inactive. Also, the call in experiment [10] was inactive.
As to `CCOc1ccc(NC(=O)OC(C)C)cc1OCC`, the result in experiment [2], in experiment [12], in [5], in experiment [14], in experiment [9] and in [16] was inactive. For the same compound, the result in [10] was inactive. The Potency entry in experiment [13], in experiment [3], in experiment [4], in experiment [17], in [6] and in experiment [7] was “inactive” each time. Also, the Potency result in experiment [8] and in experiment [11] was “inactive” throughout.
As to `CCNC(=O)/C=C/c1cccc(Br)c1`, the Potency result in experiment [1], in experiment [13], in experiment [4], in experiment [6], in experiment [7] and in [11] was “inactive” throughout. For the same compound, the Potency in [3] was 15 µM (active); in experiment [8], 26.6 µM (active). The outcome in experiment [5], in experiment [15], in [9], in [16] and in experiment [10] was inactive.
Take `BrC/C=C/CBr`: the activation in [1] is 4.67% [at 15.8 µM]; in experiment [15] it was -9.51% [at 19 µM]; in [10], -1.18% [at 15.8 µM]. Also, in [3], the Potency entry is “inactive”. Besides, the viability change, negative = cytotoxic in experiment [4] is 0.661% [at 19 µM]; in experiment [14] it was 5.69% [at 19 µM]. The activity change, negative = inhibition in experiment [17] is 0.329% [at 23.6 µM]. For the same compound, the activity change, negative = cytotoxicity is -2.33% [at 19 µM] in experiment [6] and -5.88% [at 15.8 µM] in [9]. The activation (H2AX phosphorylation) in experiment [16] was -0.0482% [at 31.6 µM].
Consider `CCCC(C)CC` (centres undefined), for which the Potency entry in [1], in experiment [3], in experiment [4], in experiment [6] and in [11] was “inactive” in each case. For the same compound, the outcome in [12], in experiment [5], in experiment [14], in experiment [15], in experiment [9] and in experiment [16] was inactive. The compound was called inactive in experiment [10].
As for `Cc1cccc(Nc2ccncc2S(=O)(=O)NC(=O)NC(C)C)c1`, the Potency entry in [1], in experiment [13], in [3], in experiment [17], in experiment [6] and in experiment [18] was “inactive” in each case. In addition, the Potency result in experiment [11] and in experiment [20] was “inactive” in each case. Moreover, the call in experiment [12], in experiment [5], in experiment [14], in [19], in experiment [15] and in experiment [9] was inactive. The outcome in experiment [16] and in experiment [10] was inactive.
On to `CC1=NN(c2ccc(S(=O)(=O)O)cc2)C(=O)C1N=Nc1ccccc1` (centres undefined), for which the Potency result in [1], in experiment [13], in [3], in experiment [7], in experiment [8] and in [11] was “inactive” throughout. Further, the result in experiment [12], in [9] and in experiment [10] was inactive. For the same compound, the Potency was 54.5 µM (active) in experiment [4] and 71 µM (active) in experiment [17].
Turning to `C[C@H](CCC(=O)NCC(=O)O)[C@H]1CC[C@H]2[C@@H]3[C@H](O)C[C@@H]4C[C@H](O)CC[C@]4(C)[C@H]3C[C@H](O)[C@]12C`, the Potency entry in [1], in experiment [13], in experiment [3], in experiment [4], in experiment [17] and in experiment [6] was “inactive” throughout. Besides, the Potency result in [11] and in [20] was “inactive” each time. Also, the outcome in experiment [12], in experiment [19], in experiment [15], in experiment [9] and in [16] was inactive.
For the compound `CCC1COC(=O)O1` (centres undefined), the Potency result in experiment [1], in experiment [13], in experiment [3], in experiment [4], in experiment [17] and in [6] was “inactive” each time. Besides, the Potency result in experiment [11] and in [20] was “inactive” in each case. For the same compound, the call in experiment [12], in experiment [14], in experiment [19], in experiment [15], in experiment [9] and in experiment [16] was inactive. In addition, in [10], the outcome was inactive.
